Several values for one entry are separate records, joined by “and”; a condition that tells them apart may be missing. Identical values can stand only once. The source holds several records for some structures; these can differ, active in one and inactive in another. Activity calls are given as the source filed them. The calls were made as follows: active = hit-call score of the fitted dose curve at least 0.9, where 1 is the maximum; inactive = score below 0.9.

Read-out in this test: Monocyte Chemoattractant Protein-1 (MCP1), CCL2 (gene 6347)
The test is described as follows: BSK_BF4T_MCP1: BioMAP Diversity Plus: BF4T Assay for Monocyte Chemoattractant Protein-1 (MCP1) Biomarker Activity (AID 2284259). As to conditions: primary human bronchial epithelial cells with fibroblasts. On the procedure: BSK_BF4T is a cell-based, multiplexed-readout assay that uses bronchial epithelial cells and dermal fibroblasts, a human vascular primary cell, with measurements taken at 24 hours after chemical dosing in a microplate: 96-well plate.BSK_BF4T_MCP1 is an assay component measured in the BSK_BF4T assay. It measures MCP-1 antibody related to regulation of gene expression using ELISA technology.Data from the assay component BSK_BF4T_MCP1 was analyzed at the endpoint, BSK_BF4T_MCP1, in the positive analysis fitting direction relative to DMSO as the negative control and baseline of activity. Using a type of binding reporter, gain or loss-of-signal activity can be used to understand protein changes. To generalize the intended target to other relatable targets, this assay endpoint is annotated to the 'cytokine' intended target family, where the subfamily is 'chemotactic factor'.
The levels of cell surface (or secreted, indicated by the prefix "s") biomarker endpoints were measured by ELISA. Overt cytotoxicity to cells in confluent adherent cultures (all systems other than the BT system) was assessed by measuring total protein levels using sulforhodamine B (SRB) staining in parallel cultures at the time of biomarker measurements, indicated as SRB endpoints. For proliferation assays for adherent cell types, individual cell types are cultured at sub-confluence and relative cell numbers quantified by SRB staining at time points optimized for each system (48 h: 3C and CASM3C systems; 72 h: BT and HDF3CGF systems; 96 h: SAg system). SRB was performed by staining cells with 0.1% SRB after fixation with 10% TCA and reading wells at 560 nm.Viability and proliferation of PBMC (T cells) was quantified by Alamar Blue reduction for the SAg and BT systems. For PBMC viability (referred to as PBMC Cytotoxicity within the assay endpoint names), cells were plated (75,000/well in a 96-well plate) and then chemical samples added for 1 h before addition of activators, SEB and TSST-1 (20 ng/mL final concentration each). Cells were incubated for 90 h. Then, Alamar Blue (20 uL/well) (Invitrogen, Cat DAL1100) was added for 6 h, and the plates were read with a fluorescence microplate reader at 546/580 nm (excitation/emission). For PBMC proliferation, cells were plated and activated as above but incubated for only 16 h prior to addition of Alamar Blue. Plates were read after 6 h.
With `O=C(O)C(F)(OC(F)(F)C(F)(OC(F)(F)C(F)(F)C(F)(F)F)C(F)(F)F)C(F)(F)F` (stereo not given), the result was inactive.
`C=CC(F)(F)C(F)(F)C(F)(F)C(F)(F)C(F)(F)C(F)(F)C(F)(F)C(F)(F)C=C`: the outcome was inactive.
Regarding `O=C(O)C(F)(F)C(F)(F)C(F)(F)C(F)(F)C(F)(F)C(F)(F)C(F)(F)C(F)(F)Cl`, the AC50 was 40.4 µM (active) and 45.9 µM (active).
In the case of `C=CC(=O)OCC(F)(F)C(F)(F)C(F)(F)C(F)(F)C(F)(F)C(F)(F)C(F)(F)F`, the outcome was inactive.
With `FC(F)(F)C(F)(F)C(F)(F)C(F)(F)CCI`, the concentration at half-maximal activity (AC50) is 7.18 µM (active) and the outcome was inactive.
For `FC1CC(F)(F)C(F)(F)C1(F)F` (stereo not given), the result was inactive.
On to `O=P(O)(O)OCCC(F)(F)C(F)(F)C(F)(F)C(F)(F)C(F)(F)C(F)(F)F`, for which the outcome was inactive.
Consider `NC(=O)C(F)(F)C(F)(F)C(F)(F)C(F)(F)F`, for which the AC50 was 26.5 µM (active) and the outcome was inactive.
Take `FC(F)(F)C(F)(F)C(F)(F)C(F)(F)C(F)(F)C(F)(F)C(F)(F)C(F)(F)CCS`: the result was inactive.
Regarding `O=C(Cl)C(F)(F)C(F)(F)C(F)(F)C(F)(F)C(F)(F)C(F)(F)C(F)(F)C(F)(F)F`, the outcome was inactive and the AC50 was 45.5 µM (active).
Turning to `O=C(O)C(F)(F)C(F)(F)F`, the result was inactive and the AC50 is 48 µM (active).
Turning to `O=C(O)C(F)(OC(F)(F)C(F)(OC(F)(F)C(F)(OC(F)(F)C(F)(F)C(F)(F)F)C(F)(F)F)C(F)(F)F)C(F)(F)F` (stereo not given), the result was inactive.
As for `O=C(CC(=O)C(F)(F)C(F)(F)F)C(F)(F)F`, the result was inactive.
Still for that read-out and setting: in the case of `O=C(O)C(F)(F)C(F)(F)C(F)F` it was “inactive”; in that of `O=C(O)C(F)(F)C(F)(F)OC(F)(F)F`, “inactive”.
On to `Cc1ccc(S(=O)(=O)OCC(F)(F)C(F)(F)C(F)(F)C(F)(F)C(F)(F)C(F)F)cc1`, for which the AC50 is 7.88 µM (active) and the result was inactive.
Turning to `COC(=O)CCC(F)(F)C(F)(F)C(F)(F)C(F)(F)F`, the result was inactive.
On the same count and under the same terms, in the case of `C=C(C)C(=O)OCC(F)(F)C(F)(F)C(F)(F)F` it was “inactive”.
`FC(F)(I)C(F)(F)C(F)(F)C(F)(F)I`: the half-maximal activity concentration (AC50) is 38 µM (active) and 42.1 µM (active) and 42.5 µM (active).
On to `O=C(O)C(F)(F)C(F)(F)C(F)(F)C(F)(F)F`, for which the result was inactive.
Consider `OCC(F)(F)C(F)(F)C(F)(F)C(F)(F)C(F)(F)C(F)F`, for which the outcome was inactive.
For the compound `C=C(C)C(=O)OCC(F)(F)C(F)(F)C(F)(F)C(F)(F)C(F)(F)C(F)(F)C(F)(F)F`, the outcome was inactive.
As for `C=CC(F)(F)C(F)(F)C(F)(F)C(F)(F)C(F)(F)C(F)(F)C(F)(F)C(F)(F)F`, the outcome was inactive.
Still for that read-out and setting: next, `FC(F)(Br)C(F)(F)C(F)(F)C(F)(F)C(F)(F)C(F)(F)Br`: “inactive”; `FC(F)(F)C(F)(F)C(F)(F)C(F)(F)C(F)(F)C(F)(F)CCS`: “inactive”.
`N=C(N)C(F)(F)C(F)(F)C(F)(F)C(F)(F)C(F)(F)C(F)(F)C(F)(F)F`: the outcome was inactive.
As to `FC(F)(F)C(F)(F)C(F)(F)CI`, the result was inactive.
`OCC(F)(F)C(F)(F)C(F)(F)C(F)(F)C(F)(F)C(F)(F)F`: the outcome was inactive.
On to `FC(F)(F)C(F)(F)C(F)(F)N(C(F)(F)C(F)(F)C(F)(F)F)C(F)(F)C(F)(F)C(F)(F)F`, for which the outcome was inactive.
With `CC(C)(C)C(=O)CC(=O)C(F)(F)C(F)(F)C(F)(F)F`, the AC50 was 49.9 µM (active) and the result was inactive.
As to `FC(F)(F)C(F)(F)CNCC(F)(F)C(F)(F)F`, the result was inactive.
`OCCCC(F)(F)C(F)(F)C(F)(F)F`: the result was inactive.
On to `O=C(O)C=C(C(F)(F)F)C(F)(F)F`, for which the result was inactive.
Regarding `FC(F)(F)C(F)(F)C(F)(F)C(F)(F)C(F)(F)C(F)(F)C(F)(F)Br`, the result was inactive.

As usually defined, the AC50 is the concentration giving half of the maximal activity seen.

Source of the values: PubChem BioAssay (EPA / NIEHS).
